Out of some 5,500 compounds screened, about 2,000 (36%) were called active. Not shown: some 18% with an inconclusive outcome. Rule as the data show it: active = normalized growth mostly below about 0.91 (no sharp cut-off); inconclusive = no clear call, values can overlap the other calls; inactive = mostly above about 0.92. The list shows a part of the results.
Assay: chemical genetic growth profiling, strain panel (AID 1159580);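 also: tested at 20 µM; growth read once vehicle control cultures reached saturation at 30 °C; 1 = growth at the plate median or of vehicle wells; lower values mean less growth of the strain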
Details: growth OD

Measured: normalized growth

C[C@]12CCC3c4ccc(O)cc4CCC3C1CC[C@@H]2OC(=O)CCC1CCCC1 (stereo not given in full)
inactive: S. cerevisiae deletion strains, locus YJR075W, strain HOC1, stronger effect = lower value 0.988 | S. cerevisiae deletion strains, locus YKL009W, strain mrt4, stronger effect = lower value 0.986 | S. cerevisiae deletion strains, locus YKL068W, stronger effect = lower value 0.991 | S. cerevisiae deletion strains, locus YKL085W, strain MDH1 (second series), stronger effect = lower value 0.998 | S. cerevisiae deletion strains, locus YKL085W, strain MDH1, stronger effect = lower value 0.998 | S. cerevisiae deletion strains, locus YKL160W, strain elf1, stronger effect = lower value 1.03 | S. cerevisiae deletion strains, locus YKL190W, strain CNB1, stronger effect = lower value 0.992 | S. cerevisiae deletion strains, locus YKR001C, strain vps1, stronger effect = lower value 0.973 | S. cerevisiae deletion strains, locus YKR026C, strain gcn3, stronger effect = lower value 1.01 | S. cerevisiae deletion strains, locus YKR091W, strain srl3, stronger effect = lower value 1.02 | S. cerevisiae deletion strains, locus YLL001W, strain dnm1, stronger effect = lower value 1.03 | S. cerevisiae deletion strains, locus YLL026W, stronger effect = lower value 1.01 | S. cerevisiae deletion strains, locus YLL041C, strain sdh2, stronger effect = lower value 1 | S. cerevisiae deletion strains, locus YLR027C, strain aat2, stronger effect = lower value 0.995 | S. cerevisiae deletion strains, locus YLR039C, strain RIC1, stronger effect = lower value 0.984 | S. cerevisiae deletion strains, locus YLR058C, strain SHM2, stronger effect = lower value 0.991 | S. cerevisiae deletion strains, locus YLR102C, strain apc9, stronger effect = lower value 1.01 | S. cerevisiae deletion strains, locus YLR113W, strain HOG1, stronger effect = lower value 1.06 | S. cerevisiae deletion strains, locus YLR221C, strain rsa3, stronger effect = lower value 1.02 | S. cerevisiae deletion strains, locus YLR258W, strain gsy2, stronger effect = lower value 1.01 | S. cerevisiae deletion strains, locus YLR262C, strain YPT6 (second series), stronger effect = lower value 1.02 | S. cerevisiae deletion strains, locus YLR262C, strain YPT6, stronger effect = lower value 0.897 | S. cerevisiae deletion strains, locus YLR268W, strain sec22, stronger effect = lower value 0.993 | S. cerevisiae deletion strains, locus YLR320W, strain mms22, stronger effect = lower value 1.03 | S. cerevisiae deletion strains, locus YLR330W, strain CHS5, stronger effect = lower value 0.984 | S. cerevisiae deletion strains, locus YLR342W, strain FKS1 (second series), stronger effect = lower value 1 | S. cerevisiae deletion strains, locus YLR342W, strain FKS1, stronger effect = lower value 1.01 | S. cerevisiae deletion strains, locus YLR357W, strain rsc2, stronger effect = lower value 1.03 | S. cerevisiae deletion strains, locus YLR370C, strain arc18, stronger effect = lower value 1.02 | S. cerevisiae deletion strains, locus YLR371W, strain rom2, stronger effect = lower value 1.03 | S. cerevisiae deletion strains, locus YLR384C, strain iki3, stronger effect = lower value 1 | S. cerevisiae deletion strains, locus YLR418C, strain cdc73, stronger effect = lower value 1.03 | S. cerevisiae deletion strains, locus YML016C, strain PPZ1, stronger effect = lower value 0.988 | S. cerevisiae deletion strains, locus YML032C, strain rad52, stronger effect = lower value 0.986 | S. cerevisiae deletion strains, locus YML120C, strain ndi1, stronger effect = lower value 1.03 | S. cerevisiae deletion strains, locus YML124C, strain tub3, stronger effect = lower value 0.991 | S. cerevisiae deletion strains, locus YMR058W, strain fet3, stronger effect = lower value 1.01 | S. cerevisiae deletion strains, locus YMR078C, strain ctf18, stronger effect = lower value 1.01 | S. cerevisiae deletion strains, locus YMR125W, strain sto1, stronger effect = lower value 1.02 | S. cerevisiae deletion strains, locus YMR129W, stronger effect = lower value 1.02 | S. cerevisiae deletion strains, locus YMR205C, strain PFK2, stronger effect = lower value 1.01 | S. cerevisiae deletion strains, locus YMR223W, strain ubp8, stronger effect = lower value 1.04 | S. cerevisiae deletion strains, locus YMR231W, strain pep5, stronger effect = lower value 1 | S. cerevisiae deletion strains, locus YMR307W, strain GAS1, stronger effect = lower value 0.998 | S. cerevisiae deletion strains, locus YNL067W, strain RPL9B, stronger effect = lower value 0.988 | S. cerevisiae deletion strains, locus YNL071W, strain lat1, stronger effect = lower value 1.01 | S. cerevisiae deletion strains, locus YNL128W, strain TEP1, stronger effect = lower value 0.976 | S. cerevisiae deletion strains, locus YNL183C, strain NPR1, stronger effect = lower value 0.982 | S. cerevisiae deletion strains, locus YNL209W, strain ssb2, stronger effect = lower value 1.01 | S. cerevisiae deletion strains, locus YNL233W, strain BNI4, stronger effect = lower value 0.993 | S. cerevisiae deletion strains, locus YNL248C, strain rpa49, stronger effect = lower value 1.02 | S. cerevisiae deletion strains, locus YNL250W, strain rad50, stronger effect = lower value 1.01 | S. cerevisiae deletion strains, locus YNL271C, strain bni1, stronger effect = lower value 0.999 | S. cerevisiae deletion strains, locus YNL298W, strain CLA4, stronger effect = lower value 0.999 | S. cerevisiae deletion strains, locus YNL307C, strain MCK1, stronger effect = lower value 0.996 | S. cerevisiae deletion strains, locus YNL322C, strain KRE1 (second series), stronger effect = lower value 1.04 | S. cerevisiae deletion strains, locus YNL322C, strain KRE1, stronger effect = lower value 0.998 | S. cerevisiae deletion strains, locus YNR049C, strain mso1, stronger effect = lower value 1.03 | S. cerevisiae deletion strains, locus YNR052C, strain pop2, stronger effect = lower value 1.01 | S. cerevisiae deletion strains, locus YOL006C, strain TOP1, stronger effect = lower value 0.976 | S. cerevisiae deletion strains, locus YOL012C, strain htz1 1.23 | S. cerevisiae deletion strains, locus YOL147C, strain pex11, stronger effect = lower value 1.01 | S. cerevisiae deletion strains, locus YOR001W, strain rrp6, stronger effect = lower value 0.995 | S. cerevisiae deletion strains, locus YOR061W, strain CKA2, stronger effect = lower value 0.969 | S. cerevisiae deletion strains, locus YOR069W, strain VPS5, stronger effect = lower value 0.994 | S. cerevisiae deletion strains, locus YOR070C, strain gyp1, stronger effect = lower value 1.02 | S. cerevisiae deletion strains, locus YOR080W, strain dia2, stronger effect = lower value 0.998 | S. cerevisiae deletion strains, locus YOR083W, strain WHI5, stronger effect = lower value 1.05 | S. cerevisiae deletion strains, locus YOR106W, strain vam3, stronger effect = lower value 1.04 | S. cerevisiae deletion strains, locus YOR136W, strain idh2, stronger effect = lower value 0.991 | S. cerevisiae deletion strains, locus YOR144C, strain elg1, stronger effect = lower value 0.992 | S. cerevisiae deletion strains, locus YOR184W, strain ser1, stronger effect = lower value 0.99 | S. cerevisiae deletion strains, locus YOR231W, strain MKK1, stronger effect = lower value 1.07 | S. cerevisiae deletion strains, locus YOR265W, strain rbl2, stronger effect = lower value 1.01 | S. cerevisiae deletion strains, locus YOR270C, strain vph1, stronger effect = lower value 1.06 | S. cerevisiae deletion strains, locus YOR290C, strain snf2, stronger effect = lower value 0.986 | S. cerevisiae deletion strains, locus YOR316C, strain cot1, stronger effect = lower value 0.989 | S. cerevisiae deletion strains, locus YPL051W, strain arl3, stronger effect = lower value 1.01 | S. cerevisiae deletion strains, locus YPL055C, strain LGE1, stronger effect = lower value 0.994 | S. cerevisiae deletion strains, locus YPL078C, strain atp4, stronger effect = lower value 1.04 | S. cerevisiae deletion strains, locus YPL106C, strain sse1, stronger effect = lower value 1.05 | S. cerevisiae deletion strains, locus YPL240C, strain hsp82, stronger effect = lower value 0.996 | S. cerevisiae deletion strains, locus YPL241C, strain CIN2, stronger effect = lower value 0.979 | S. cerevisiae deletion strains, locus YPL256C, strain CLN2, stronger effect = lower value 1.03 | S. cerevisiae deletion strains, locus YPR119W, strain clb2, stronger effect = lower value 1 | S. cerevisiae deletion strains, locus YPR141C, strain kar3, stronger effect = lower value 0.996 | S. cerevisiae deletion strains, locus YPR163C, strain tif3, stronger effect = lower value 1 | S. cerevisiae deletion strains, locus YPR167C, strain met16, stronger effect = lower value 0.997 | S. cerevisiae deletion strains, strain wtn01, stronger effect = lower value 1.01 | S. cerevisiae strains, strain wild type, stronger effect = lower value 0.973
